Shown are actives, neighbours in structure and some others; about 3% of the full set was active somewhere.
SENP7 inh – inhibitors of human SENP7 protease; Q9BQF6; recombinant SENP7, Z-RLRGG-aminoluciferin luminescence, 40 min; inhibition, % at 5 µM; 1.5% of 330,000 active;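 active means inhibition above about 50% at the single test dose, limit read from the data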;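 further: plate controls were DMSO with enzyme for no effect and no enzyme buffer wells for full effect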
Target sequence (Q9BQF6 706-1050 limits assumed): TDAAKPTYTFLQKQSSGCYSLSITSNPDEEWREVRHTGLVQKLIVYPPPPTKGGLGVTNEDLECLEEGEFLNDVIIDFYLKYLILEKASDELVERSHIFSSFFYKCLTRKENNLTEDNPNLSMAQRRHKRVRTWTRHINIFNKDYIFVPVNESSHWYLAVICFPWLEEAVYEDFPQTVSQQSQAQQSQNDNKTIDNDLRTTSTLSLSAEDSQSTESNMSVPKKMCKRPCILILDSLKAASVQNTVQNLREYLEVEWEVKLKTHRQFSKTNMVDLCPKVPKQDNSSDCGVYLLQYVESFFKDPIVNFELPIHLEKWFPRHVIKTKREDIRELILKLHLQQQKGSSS
TRAIL sens C8 – sensitizes caspase-8 expressing cells to TRAIL | NB7+C8 cells + TRAIL, ATPlite viability luminescence | inhibition (viability loss, TRAIL sensitization), % at 10 µM | 1% of 360,000 active;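 active means compounds causing at least 50% loss of cell viability in the single-dose screen, relative to plate controls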
SENP6 inh – inhibitors of human SENP6 protease; Q9GZR1; Recombinant SENP6 catalytic domain, aminoluciferin luminescence; inhibition, % at 10 µM; 1.8% of 330,000 active; AID 2599;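 active means inhibition above about 50% at the single tested dose, limit read from the data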;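 further: plate controls were DMSO wells with enzyme for no effect and DMSO wells lacking enzyme for full effect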
SENP8 block-1 – inhibitors of human SENP8 protease; Q96LD8; purified SENP8, Z-RLRGG-aminoluciferin cleavage, luminescence; inhibition, % at 10 µM; 1.2% of 330,000 active; AID 2540; in the data active means inhibition above about 50%
Target sequence (Q96LD8 whole entry, looked up): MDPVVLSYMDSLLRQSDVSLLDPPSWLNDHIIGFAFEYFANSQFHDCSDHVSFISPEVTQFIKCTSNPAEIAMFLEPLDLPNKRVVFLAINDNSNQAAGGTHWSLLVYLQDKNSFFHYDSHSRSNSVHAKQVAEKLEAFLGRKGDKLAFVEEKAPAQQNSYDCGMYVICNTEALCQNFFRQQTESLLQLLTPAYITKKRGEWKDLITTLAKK
SENP8 block-2 – blocks human SENP8 cleavage of Nedd8 substrate. inhibition, % at 20 µM. recombinant SENP8, Nedd8 substrate fluorescence. 0.64% of 360,000 active. Q96LD8; in the data active means inhibition mostly above about 40%, no sharp cut-off; inactive means mostly below about 27%
PPC-1+TRAIL kill – kills PPC-1 cancer cells in the presence of TRAIL; PPC-1 cells + TRAIL, ATPLite viability luminescence; cell killing (% activity), % at 4 µM or 5 µM; 0.41% of 220,000 active; AID 1443;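 active means cell killing above 50% in the first pass at 4 µM, then a duplicate retest at 5 µM averaging 50% or more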;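 further: plate controls were cells with TRAIL plus DMSO for no effect and medium-only wells lacking cells for full effect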
PPC-1 tox – PPC-1 cell cytotoxicity; 50% of 1,200 active; cytotoxicity, % at 5 µM; shares compounds with PPC-1+TRAIL kill; PPC-1 viability, ATPlite luminescence, overnight;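 active means reconfirmed compounds whose average cytotoxicity reaches 50% or more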;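 further: 0% = DMSO-treated cells and 100% = wells holding medium but no cells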
* = called active by the depositor; / = not tested or not shown.

SMILES | SENP7 inh | TRAIL sens C8 | SENP6 inh | SENP8 block-1 | SENP8 block-2 | PPC-1+TRAIL kill | PPC-1 tox
COc1ccccc1C(=O)O/N=C(\N)c1ccccc1Cl | 1.6 | 8.0 | 5.9 | 11.6 | 7.9 | 12.5 | /
COc1ccc2nc(Cl)c(/C=N/Nc3ccccn3)cc2c1 | 2.5 | 66.8* | -1.4 | -0.4 | -83.6 | 66.5* | 65.4*
CCCCCc1ccc(OCCCC[n+]2cccc(C)c2)c(CCCCC)c1 | 1.3 | 20.6 | -8.1 | -8.0 | 6.9 | 21.4 | 26.9
CC[n+]1c(/C=C2\Sc3ccccc3N2C)ccc2cccc(C)c21 | / | 24.8 | / | / | 3.8 | 36.5 | 25.9
CN(C)S(=O)(=O)c1cccc(NC(=O)C2Cc3ccccc3CN2C(=O)c2ccco2)c1 (configuration not stated) | 4.4 | 12.2 | 3.1 | 0.1 | -10.7 | / | /
Cc1ccc(C(=O)/C=C\Nc2ccc(C)c(C)c2)cc1 | 45.2 | 31.3 | 27.0 | -23.0 | -166.5 | 30.7 | /
CCCNC(=O)C1(C)CCN(C(=O)c2sccc2C)C1 (configuration not stated) | / | 3.1 | / | / | 7.5 | / | /
CCOC(=O)CC1C(=O)NCCN1c1nc2ccc(C)cn2c(=O)c1/C=C1\SC(=S)N(C(C)CC)C1=O (configuration not stated) | -0.5 | / | -9.9 | 6.2 | / | 35.5 | /
COc1ccc(-n2c(CNC(=O)COc3ccc(Cl)cc3Cl)n[nH]c2=S)cc1 | -10.7 | 0.0 | -24.8 | -4.9 | 10.0 | 16.9 | /
C=CCn1c(N/N=C/c2ccc(O)cc2)nc2ccccc2c1=O | 0.7 | 17.9 | -3.5 | -0.9 | 1.0 | 27.2 | 31.5
CCC(C)N(C(=O)COc1ccc(NC(C)=O)cc1)C1CCS(=O)(=O)C1 (configuration not stated) | -5.7 | -1.9 | -10.9 | -4.7 | -0.5 | 4.9 | /
O=C(NCc1cccc(C(F)(F)F)c1)C1C(=O)Nc2ccccc2C(=O)N1C1CCCC1 (configuration not stated) | / | 1.1 | / | / | -94.4 | / | /
CC(C(=O)NC(C)(C)C)N(C(=O)CS(=O)CC(=O)Nc1ccc(F)cc1)C1CCCC1 (configuration not stated) | -11.5 | -20.3 | 15.5 | 4.0 | 1.0 | / | /
O=C(NCC(c1ccco1)N1CCc2ccccc2C1)C(=O)Nc1ccc(F)cc1F (configuration not stated) | -1.5 | 8.2 | -8.1 | -8.3 | 1.0 | / | /
O=C(CCl)N=c1sccn1Cc1ccccc1Cl | 5.2 | 94.9* | -11.5 | 3.9 | 11.3 | 97.7* | 95.3*
COC(=O)C1=C(C)N(CC(C)C)C(=O)C1 | 0.2 | 1.1 | 0.6 | -16.2 | 5.8 | 12.9 | 12.6
NC(=NCCc1ccccc1)NC(=O)c1cc(Cl)ccc1O | 2.7 | 10.3 | 19.0 | 4.4 | -461.8 | / | /
Fc1ccc(-c2cnn3c(-c4cccs4)ccnc23)cc1 | / | 67.7* | / | / | 31.7 | 59.4* | 52.8*
CCOC(=O)N1CCC(n2c(=S)[nH]c3ccccc3c2=O)CC1 | 6.6 | -3.0 | 10.1 | 2.7 | 20.4 | -5.2 | -18.0
COc1ccc(/C=C2/C(=O)OCc3cc(OC)c(OC)cc32)cc1 | -4.0 | 6.7 | -23.3 | -12.2 | 37.5 | -7.6 | /
CCc1ccccc1N(CC(=O)O)S(C)(=O)=O | -0.4 | 29.4 | 1.4 | 5.6 | 14.2 | -13.9 | -15.4
COc1ccc(-c2cn3cc(C(=O)NN)ccc3n2)cc1 | -1.9 | 48.5 | -20.6 | -9.9 | -432.3 | 38.9 | /
O=C(COc1ccc(S(=O)(=O)NC2CCCCC2)cc1)NCC1CCCO1 (configuration not stated) | -2.9 | -8.0 | -15.4 | 5.1 | 10.6 | 9.3 | 2.3
O=[N+]([O-])c1cc(/C=N/NC(=S)Nc2ccccc2Cl)ccc1Cl | 10.0 | 0.2 | -17.5 | 1.1 | 16.8 | 36.8 | 28.5
CC(C)(C)c1ccc(-c2cc(C(=O)NNC(=O)Nc3ccccc3)c3ccccc3n2)cc1 | 19.0 | 68.4* | -10.6 | -0.8 | -13.0 | 64.5* | 60.6*
SMILES | SENP7 inh | TRAIL sens C8 | SENP6 inh | SENP8 block-1 | SENP8 block-2 | PPC-1+TRAIL kill | PPC-1 tox
Nc1nc(CCl)nc(Nc2ccc3ccccc3c2)n1 | / | 95.2* | / | / | 5.7 | 96.0* | 95.4*
CC1=C(C(=O)N(C(C)C)C(C)C)CC(CC(=O)NC2CCCCC2)C(=O)N1Cc1ccc(F)cc1 (configuration not stated) | / | -5.2 | / | / | 12.7 | / | /
O=C(/C=C/c1ccco1)Nc1ccc2c(c1)OCCO2 | 41.3 | 64.5* | -14.3 | 37.7 | 24.3 | 64.2* | 63.1*
COc1ccc(Cl)cc1NC(=O)CN1CCc2ccccc21 | 3.7 | -1.2 | -0.9 | 12.4 | 0.5 | -11.5 | /
CC(=O)Nc1ccc2c(c1)OCO2 | -4.4 | -4.1 | -6.4 | -0.6 | 0.1 | -5.8 | /
O=C(COc1ccc(CO)cc1Cl)Nc1ccc(F)cc1 | 13.3 | 54.5* | -40.2 | -11.4 | 25.6 | 44.9 | 45.5
CCC(=O)OCC(=O)N=c1sccn1Cc1ccccc1Cl | 1.5 | 7.9 | 1.1 | 1.6 | 10.8 | / | /
CCCCN(C)C(=O)c1ccc(Nc2nc(C(N)CCc3ccccc3)cs2)nc1 (configuration not stated) | / | 19.0 | / | / | -113.5 | / | /
O=C(Nc1ccc2c(c1)nc1n2CCSC1)c1ccco1 | 5.3 | 72.0* | -3.0 | -2.3 | -75.3 | 59.5* | 58.5*
Cc1nc(SCC(=O)Nc2nc3ccccc3s2)c(C#N)c(C)c1C | 6.2 | 95.3* | -3.7 | -0.3 | -0.2 | 95.5* | 96.0*
CCOC(=O)C1=CCN(S(=O)(=O)c2ccccc2Cl)C1c1cccc(Cl)c1 (configuration not stated) | / | 12.2 | / | / | 14.2 | / | /
COc1cc(CCC(=O)N2CCN(c3ccc([N+](=O)[O-])cc3)CC2)cc(OC)c1OC | 4.8 | -10.7 | 9.1 | 1.9 | 7.2 | / | /
O=C(Nc1ccc(Cl)c(Cl)c1)c1ccncc1 | 23.9 | 2.5 | 27.4 | 2.0 | 32.2 | 8.2 | 11.5
O=C(N/C(=C/c1ccc(Cl)cc1)c1nc2ccccc2[nH]1)c1ccco1 | 6.5 | -0.1 | -2.4 | 0.2 | -322.0 | 12.0 | /
N/C(=N\OC(=O)c1cc(Cl)ccc1Cl)c1ccccn1 | 75.8* | 62.7* | 51.3* | 64.8* | 11.4 | 54.9* | 58.1*
O=C(CCCN1C(=O)CCC1=O)Nc1ccc2c(c1)OCO2 | -15.2 | -1.6 | -11.9 | -12.8 | 15.3 | 8.0 | 9.1
COc1ccc(CCC(=O)N2CCN(c3ccccc3)CC2)cc1OC | -3.5 | -21.8 | -11.6 | 1.6 | 5.0 | / | /
CC(C)C[C@@H]1CN(CCCC[C@H]2CNC(=O)C(=O)N2CCC2CCCCC2)C(=O)C(=O)N1Cc1ccccc1 | / | -7.4 | / | / | -1.5 | / | /
Cc1ccc(-c2nn(-c3ccccc3)cc2/C=N/NC(=O)c2ccncc2)o1 | -0.8 | 18.1 | 13.3 | 4.5 | -65.1 | 28.6 | 26.7
CN(c1cccc(NC(=O)c2ccc(C(C)(C)C)cc2)c1)S(C)(=O)=O | -1.3 | 73.4* | -10.9 | -23.0 | 7.8 | 40.9 | 53.2*
Fc1ccc(Cn2c(-c3cscn3)nc3ccccc32)c(Cl)c1 | 8.6 | -10.1 | 3.6 | 2.7 | -4.5 | -3.0 | 9.6
Cn1cnnc1SCCn1c(N2CCCCC2)nc2c1c(=O)[nH]c(=O)n2C | -8.8 | -16.0 | -15.2 | -9.4 | 33.0 | 5.4 | 4.2
CC(=O)Nc1cccc(-c2nc3ccc(NC(C)=O)cc3s2)c1 | 22.5 | 47.9 | 25.7 | -2.3 | -364.5 | 38.2 | 28.5

Screening results: PubChem, Sanford-Burnham Center for Chemical Genomics
